Growth data for 33 molecules are collected here from PubChem BioAssay (NCI).

“And” between values parts separate entries of the source, which are not always exact repeats. Equal values may be shown once. The panel holds about 83,000 compounds, 20% with a hit somewhere; the sample as a whole holds those more often.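 The test compound was applied at a single concentration to cells in 96-well plates for 48 hours, and percent growth was recorded.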 The source made the active and inactive calls. How the source made its calls: active means growth percent below 10; inactive means the rest.

The test system of the assay is SN12C renal. In words: NCI-60 one-dose screen, 48 h (100 = growth as untreated, 0 = no growth, -100 = all killed). As to conditions: 10 µM unless noted.
In the case of `Cc1cc(Br)ccc1-n1cc(C#N)c(N)c1C(=O)c1ccc(Br)cc1`, the growth was 110% (inactive).
Under `CCCCCCN1C=C/C(=C\C(=O)n2ccc3ccccc32)c2ccccc21` stands 67.6% (inactive).
For `Cc1ccc(CSC2=C(Cl)CN(c3ccc(Cl)cc3)C2=O)cc1`, the growth was 104% (inactive).
As to `Clc1ccc(CSc2nnc(-c3ccc(Cl)cc3)n2-c2ccccc2)cc1`, the growth was 82.9% (inactive).
Under `NS(=O)(=O)c1ccc(CCn2c(-c3ccc(C(=O)O)cc3)nc(-c3ccccc3)c2-c2ccccc2)cc1` stands 101% (inactive); under `CC(=C(c1ccc(OCCCN(C)C)cc1)c1ccc(OCCCN(C)C)cc1)c1ccc(Cl)cc1`, 85.5% (inactive); under `CC[C@]12CC(C(=O)OC)=C3Nc4ccccc4[C@@]34CCN(C14)[C@@H]1c3cc4c(cc3O[C@@H]1[C@H]2O)NC1=C(C(=O)OC)C[C@@]2(CC)C3N(CC[C@@]143)C[C@H]1O[C@H]12` (stereo partly drawn), 31.1% (inactive).
For `Cc1ccc(-c2csc(N/N=C/c3cccs3)n2)cc1` the value was 100% (inactive); for `CN1CCC[C@]2(C)[C@H]3CC[C@@H]4[C@@H]5[C@H]6OC[C@@]5(CCC6(C)C)CC[C@@]4(C)[C@]3(C)CC[C@H]2C1(C)C`, 88.9% (inactive).
Under `O=S(=O)(Oc1ccc(-c2cn3ccoc3n2)cc1)c1cccc(C(F)(F)F)c1` stands 96.2% (inactive); under `CC(Nc1c(C#N)cnc2ccc(-c3cncc(-c4n[nH]c(=O)o4)c3)cc12)c1ccccc1` (stereo not drawn), 11% (inactive); under `C#CCN(C)CCCOc1ccc(NC(=O)CCCCCCCCC(=O)NO)cc1Cl`, 95.9% (inactive).
On to `CCCc1cc2cc(-n3nc(CC)c4c3CC(C)(C)CC4=O)cc(NC3CCC(O)CC3)c2c(=O)[nH]1` (stereo not drawn), for which the growth is 7.81% (active).
For `O=C(CN1CCN(c2cc(=O)[nH]c3ccc(F)cc23)CC1)N(c1ccccc1)c1ccccc1` the value was 97.1% (inactive).
Regarding `CN1CCN(c2ccc(Nc3nc(NCCCNS(=O)(=O)c4cccc(F)c4)c4sccc4n3)cc2)CC1`, the growth is 67.4% (inactive).
Consider `COc1ccc(C(=NNS(=O)(=O)c2ccc(C)cc2)c2ccccc2)cc1OC`, for which the growth was 98.9% (inactive).
For `COc1ccc(/C=N/NC(=O)c2c(N)nn(C)c2Nc2ccccc2)cc1Oc1ccccc1` the value was 95.5% (inactive); for `C#C[C@]1(O)CC[C@H]2[C@@H]3CC=C4c5sc(NCc6ccccc6)nc5CC[C@]4(C)[C@H]3CC[C@@]21C`, 83.6% (inactive); for `Cc1cc(NS(=O)(=O)c2ccc(NC(=O)CSc3nc4ccccc4c(=O)n3-c3ccccc3)cc2)no1`, 101% (inactive).
Take `CC(C)NC(=O)c1cc(-c2ccc(NC(=O)Nc3ccc(F)c(C(F)(F)F)c3)cc2)nc2cccnc12`: the growth is 98.4% (inactive).
For the molecule `CCOC(=O)c1cccnc1Nc1ccc(NC(=O)Nc2ccc(Cl)c(C(F)(F)F)c2)cc1`, the growth is 51.3% (inactive).
`O=C(CSc1nc2ccccc2c(=O)n1-c1ccc(S(=O)(=O)Nc2ccc(Cl)nn2)cc1)Nc1ccc(S(=O)(=O)Nc2ccc(Cl)nn2)cc1`: the growth is 106% (inactive).
On to `COc1cc(-c2nc(-c3ccccc3)[nH]c2-c2ccnc(NCCCNS(=O)(=O)c3ccc(C(F)(F)F)cc3)n2)ccc1Cl`, for which the growth was 49.4% (inactive) and 49.5% (inactive).
Consider `Cc1csc(/N=C(N)/N=C(\N)c2cccc(C#N)c2)n1`, for which the growth is 92.3% (inactive).
For the molecule `CC[C@]12C=CCN3CC[C@]4(C(=C(C(=O)OC)C1)Nc1cc5c(cc14)[C@@H]1[C@H](O5)[C@@H](O)[C@@]4(CC)CC(C(=O)OC)=C5Nc6cc(O)ccc6[C@@]56CCN1C46)C32` (stereo partly drawn), the growth was 13.8% (inactive).
Under `COc1ccc(OC)c(CCn2cncc2-c2c[nH]c3ccc(Cl)cc23)c1` stands 63.6% (inactive); under `Cc1ccc(-c2cc3nc(C(Cl)Cl)nc(-c4ccc(S(=O)(=O)N(C)C)cc4)n3n2)cc1`, 50.7% (inactive).
As to `CC1=C(C)C(=O)C(Nc2cccc(C(=O)OC(C)(C)C)c2)=C(Cl)C1=O`, the growth is 84.1% (inactive).
Under `COC(=O)c1ccc(NC2=C(Cl)C(=O)C(C)=C(C)C2=O)cc1` stands 80.2% (inactive); under `Cc1nc(/N=C(N)/N=C(\N)c2cccc(Br)c2)sc1C`, 47.3% (inactive).
For `COC(=O)c1cccc(NC2=C(Cl)C(=O)c3nc(C)ccc3C2=O)c1`, the growth was 93.1% (inactive).
Under `CN(C)c1ccc(/C=N/Nc2nc(N/N=C/c3ccc(N(C)C)cc3)nc(N3CCCCC3)n2)cc1` stands 50.4% (inactive).
Regarding `OCC(Nc1ncnc2ccc(-c3cnc4cnccn34)cc12)c1ccccc1` (stereo not drawn), the growth is 80.7% (inactive).
